Results reported in PubChem BioAssay (EPA / NIEHS).
Active and inactive are the calls of the source. Rule for the calls: active = hit-call score of the fitted dose curve at least 0.9, where 1 is the maximum; inactive = score below 0.9.

Read-out: Bcl-2 (BAX) gene, BAX (gene 581)
Experiment: LTEA_HepaRG_BAX: Life Technologies and Expression Analysis (LTEA) Assay for Bcl-2 (BAX) gene using HepaRG (AID 2283470)
Conditions: mRNA level, 48 h; actives raise or lower the signal
Protocol: LTEA_HepaRG is a cell based, multiplexed-readout assay that uses HepaRG, a human liver cell line, with measurements taken at 48 hours after chemical dosing on a 96-well plate.LTEA_HepaRG_BAX is one of 102 assay component(s) measured in the LTEA HepaRG cell culture assay. It is a marker of Cell proliferation, survival, death.Data from the assay component LTEA_HepaRG_BAX was analyzed into 1 endpoint. This assay endpoint, LTEA_HepaRG_BAX, was analyzed with bidirectional fitting relative to DMSO as the negative control and baseline of activity. Using a type of inducible reporter, measures of mRNA induction for gain or loss-of-signal activity can be used to understand regulation of transcription factor activity. To generalize the intended target to other relatable targets, this assay endpoint is annotated to the cell cycle intended target family, where the subfamily is Cell proliferation, survival, death.
A total of 1060 chemcials from the ToxCast library were tested in eight-point concentration-response experiments. Cell culture and cytotoxicity assays were conducted at Thermo Fisher Scientific's Custom Services facility (Madison, WI). A single lot of human HepaRG cells (Thermo Fisher Scientific, Frederick, MD) was used for the cell culture experiments. 96-well format collagen type I coated plates of human HepaRG cells were prepared using established methods. Briefly, cryopreserved HepaRG cells were thawed, plated at a density of approximately 100,000 cells/well in HepaRG Thaw, Plate, and General Purpose media (HPRG770, Thermo Fisher Scientific), and incubated for 48 hours. 0.5% DMSO was selected as vehicle control to balance the requisite need of DMSO in HepaRG cultures to maintain differentiation (for example, baseline metabolism, proportions of hepatocytes vs. cholangiocytes), while enabling further hepatic receptor pathway activation (for example, PXR and CAR) in response to chemical exposure. 48 hours after plating, the culture medium was replaced with HepaRG Serum-Free Incudtion Media. Cells were exposed to each test chemical in duplicate and maintained in CO2 incubators for another 48 hours. Chemical plates were thawed to room temperature and 200x concentrations of treatment groups were prepared. 8-point conentration-reponse curves were made with the highest exposure at 100 uM, followed by half-log dilutions, all in 0.5% DMSO. Each test plate contained variouse controls, induction positive controls (1mM phenobarbital), cytotoxicity positive controls ([…] aflatoxin B1), vehicle controls (0.5% DMSO), and total lysis controls (0.5% DMSO). Cell morphology images were taken using an Essen IncuCyte FLR automated microscope, with six 96-well plates imaged in about 24 minutes. Images were captured and exported and JPEG files. Spent culture media was transfered to black-well plates for the LDH assay, and remaining media was sorted at -80 C for later use. Cells were treated with RLT buffer and frozen until shipped for gene expression analysis. Total RNA was isolated from the cell suspension in 75 uL of Buffer RLT (Qiagen, Germantown, MD 20874) by Quintiles/Expression Analysis (Durham, NC) using a custom isolation procedure. Total RNA from each plate well was transferred to a preamplification plate. Fluidigm's 96.96 Dynamic ArrayTM (Fluidigm, Amsterdam, the Netherlands) technology was used for gene expression analyses by quantitative reverse transcription polymerase chain reaction (qRT-PCR, performed by Quintiles/Expression Analysis, Durham, NC)89. Standard TaqManTM Assays (Applied Biosystems/ThermoFisher Scientific, Foster City, CA) were used to assess the expression of 93 genes selected based on their selectivity and sensitivity to important hepatic receptors known to be modulated by environmental chemicals; importance in human hepatocyte functionality; and hepatotoxicity. […]

| SMILES | outcome | AC50 |
| --- | --- | --- |
| O=C(Nc1ccccc1-c1ccc(Cl)cc1)c1cccnc1Cl | inactive |  |
| CCNP(=S)(OC)O/C(C)=C/C(=O)OC(C)C (stereo not given) | inactive |  |
| CCOP(=S)(OCC)Oc1nc(Cl)n(C(C)C)n1 | inactive |  |
| CC1(C)C(C(=O)OC(C#N)c2cccc(Oc3ccccc3)c2)C1(C)C (stereo not given) | inactive |  |
| CCCCC(C#N)(Cn1cncn1)c1ccc(Cl)cc1 (stereo not given) | inactive |  |
| CC(C)=CC1C(C(=O)OCc2coc(Cc3ccccc3)c2)C1(C)C (stereo not given) | inactive |  |
| CCSC(=O)N1CCCCCC1 | inactive |  |
| CCCN(CC)CC1COC2(CCC(C(C)(C)C)CC2)O1 (stereo not given) | inactive |  |
| CC(C)Oc1cccc(NC(=O)c2ccccc2C(F)(F)F)c1 | inactive |  |
| CCOC(=O)C(C)OC(=O)c1cc(Oc2ccc(C(F)(F)F)cc2Cl)ccc1[N+](=O)[O-] (stereo not given) | inactive |  |
| CSC(=O)c1c(C(F)F)nc(C(F)(F)F)c(C(=O)SC)c1CC(C)C | inactive |  |
| COC(=O)NC(=S)Nc1ccccc1NC(=S)NC(=O)OC | inactive |  |
| COCC(=O)N(c1c(C)cccc1C)C(C)C(=O)OC (stereo not given) | inactive |  |
| COc1cc(Cl)c(OC)cc1Cl | inactive |  |
| Clc1nc(Cl)nc(Nc2ccccc2Cl)n1 | inactive |  |
| CCC(C)n1c(=O)[nH]c(C)c(Br)c1=O (stereo not given) | inactive |  |
| CC(C)(C)C(=O)C(Oc1ccc(Cl)cc1)n1cncn1 (stereo not given) | inactive |  |
| Nc1c(Cl)c(Cl)nc(C(=O)O)c1Cl | inactive |  |
| COCC(C)N(C(=O)CCl)c1c(C)csc1C (stereo not given) | inactive |  |
| O=C(O)c1c(Cl)ccc2cc(Cl)cnc12 | inactive |  |

| SMILES | outcome | AC50 |
| --- | --- | --- |
| COC(=O)c1c(C(F)F)nc(C(F)(F)F)c(C2=NCCS2)c1CC(C)C | inactive |  |
| COC(=O)NS(=O)(=O)c1ccc(N)cc1 | inactive |  |
| CCNC(=O)NC(=O)C(C#N)=NOC | inactive |  |
| CC1(C)C(C=C(Cl)Cl)C1C(=O)OC(C#N)c1cccc(Oc2ccccc2)c1 (stereo not given) | inactive |  |
| CCOc1nc(F)cc2nc(S(=O)(=O)Nc3c(Cl)cccc3Cl)nn12 | inactive |  |
| CC(C)N1C(=O)N(c2ccccc2)CSC1=NC(C)(C)C |  | 77.4 µM (active) |
| COc1cc(OC)nc(NC(=O)NS(=O)(=O)c2ncccc2OCC(F)(F)F)n1 | inactive |  |
| N#Cc1c[nH]cc1-c1cccc2c1OC(F)(F)O2 |  | 23.3 µM (active) |
| CN=C=S | inactive |  |
| Cc1ccc(N=CN(C)C=Nc2ccc(C)cc2C)c(C)c1 | inactive |  |
| C=C(C)CN(CC)c1c([N+](=O)[O-])cc(C(F)(F)F)cc1[N+](=O)[O-] | inactive |  |
| CS(=O)(=O)c1ccc(C(=O)C2C(=O)CCCC2=O)c([N+](=O)[O-])c1 | inactive |  |
| Cn1c(-c2ccccc2)cc(-c2ccccc2)[n+]1C | inactive |  |
| CNC(=O)Oc1cccc2ccccc12 | inactive |  |
| Nc1c(Cl)c(F)nc(OCC(=O)O)c1Cl | inactive |  |
| CCN(CC)C(=O)C(C)Oc1cccc2ccccc12 (stereo not given) | inactive |  |
| CCOc1cc(C(C)(C)C)ccc1C1COC(c2c(F)cccc2F)=N1 (stereo not given) | inactive |  |
| CCCCOCN(C(=O)CCl)c1c(CC)cccc1CC | inactive |  |
| CC(C)C1(C)N=C(c2ncccc2C(=O)O)NC1=O (stereo not given) | inactive |  |
| CC(C)Nc1nc(Cl)nc(NC(C)C)n1 | inactive |  |
